Source: PubChem BioAssay
sdo1 growth: sdo1-depleted yeast growth rescue; S. cerevisiae sdo1-depleted JHY4D growth rescue, OD600 30 h; hits give high values; pdr5 snq2 efflux-pump mutant strain; z-score at 10 µM; hit rate 0.21% among 140,000; AID 817;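 active = z-score above 3 at both the 24 hr and the 30 hr optical density reads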;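 note: z-score against mean and SD of all compound wells on the same plate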
Measles CPE: protection of cells from measles virus. Measles virus-infected cells, CPE protection, absorbance. protection (pct of control), % at 4 µM. AID 841. hit rate 1.5% among 140,000; in the data active = protection mostly above about 24%, no sharp cut-off; inactive = mostly below about 26%
INS promoter inh: TRM-6 insulin promoter activity inhibition. TRM-6 cells (human fetal islet line), insulin promoter-eGFP reporter, imaging; reporter expression induced with tamoxifen. hit rate 0.9% among 130,000. inhibition, % at 2 µM. AID 1273;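 active = inhibition above the mean plus 3 SD, with well images judged a real hit on visual review, cut at about 60% in these data, passing the limit was not always enough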
ROMK mod: human ROMK K+ channel modulation, primary screen; Tet-inducible ROMK, thallium flux fluorescence; actives lie on both sides; B-score at 10 µM; hit rate 2% among 130,000; AID 1918;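 active = signal ratio slope over the read window, or its plate-corrected B-score, at least 3 SD from the plate mean, either direction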;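 note: B-score of the F/F0 ratio slope over 7 to 12 s after thallium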
Target sequence (P48048 whole entry, looked up): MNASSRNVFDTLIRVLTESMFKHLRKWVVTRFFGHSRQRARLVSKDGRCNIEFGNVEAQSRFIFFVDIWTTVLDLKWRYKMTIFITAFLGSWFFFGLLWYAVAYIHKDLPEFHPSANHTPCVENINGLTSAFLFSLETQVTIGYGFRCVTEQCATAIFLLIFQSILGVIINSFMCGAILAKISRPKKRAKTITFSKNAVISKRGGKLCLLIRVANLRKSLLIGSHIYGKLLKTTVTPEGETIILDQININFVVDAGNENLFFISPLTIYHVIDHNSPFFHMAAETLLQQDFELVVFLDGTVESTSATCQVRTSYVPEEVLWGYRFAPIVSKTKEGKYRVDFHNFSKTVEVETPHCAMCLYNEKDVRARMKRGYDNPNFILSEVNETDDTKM
An asterisk follows results filed as active; ? = inconclusive; / = no result shown. Shown are actives, neighbours in structure and some others; about 3% of the full set was active somewhere.

SMILES | sdo1 growth | Measles CPE | INS promoter inh | ROMK mod
CC1=NN(C(C#N)c2ccccc2C)C(C)(C)C1 (configuration not stated) | / | / | / | 0.78
NC(=O)C1C(c2ccccc2)=C1c1ccccc1 | 0.04 | 57* | / | /
COc1ccccc1-n1c(SCC(=O)Nc2cccc(C)c2)nc2c(c1=O)SCC2 | -0.16 | 47* | / | /
S=c1nc(-c2ccccc2)[nH]c2ccccc12 | / | / | / | 7.3*
COCCn1c(SCC(=O)N2CCc3ccccc3C2)nc2ccccc2c1=O | -0.53 | 32* | 6 | -0.8
C[C@H](NC(=O)c1ccccc1Cl)C(=O)OC(C(=O)Nc1cc(C(F)(F)F)ccc1Cl)c1ccccc1 (some centres not stated) | -0.67 | 58* | 0 | -0.54
O=C(N/N=C/c1cccs1)c1ccc2c(c1)OCO2 | 2.3 | 2 | / | /
COc1ccc(C(=O)N2CCN(c3ccc([N+](=O)[O-])c(-n4nc(C)cc4C)c3)CC2)cc1 | -0.04 | 23* | 33 | 0.11
COCCNC(=O)Cn1c(=O)n(Cc2ccco2)c(=O)c2ccccc21 | -0.09 | 6 | 86* | /
CCOc1ccc(NC(=S)N2CCN(CCN3C(=O)c4cccc5cccc(c45)C3=O)CC2)cc1 | / | / | -33 | -0.11
Cc1sc2nc(-c3cccnc3)nc(Cl)c2c1-c1ccccc1 | -0.97 | 25 | -11 | 0.11
O=C(CSc1ncn[nH]1)N1CCOCC1 | / | / | / | 0.0076
COc1ccc(-c2nc(N)n(C(=O)c3ccccc3Cl)n2)cc1 | 0.41 | 5 | 15 | 0.21
Cc1ccc(-c2ccc(/C=N\NC(=O)c3cc4c(ccc5ccccc54)o3)o2)cc1[N+](=O)[O-] | -2 | 51* | / | 0.43
CCCS(=O)(=O)n1nc(-c2ccc(OC)cc2)cc1N | 0.93 | 27* | / | /
CCc1cccc(C)c1NC(=O)C1CCN(C(=O)c2ccc([N+](=O)[O-])cc2)CC1 | / | / | -24 | -0.078
NC(=O)c1ccccc1N/C=C/C(=O)c1ccc(Cl)cc1Cl | 0.61 | 11 | 74* | /
O=C(OCC(=O)N1CCCc2ccccc21)c1ccc(Cl)nc1 | 2.7 | 4 | 80* | 0.82
COc1cccc(-n2nnnc2SCC(=O)NCc2ccco2)c1 | -0.34 | 15 | 26 | 0.68
CC(C)c1ccccc1NC(=O)Cn1c(-c2ccccc2Cl)nc2ccccc21 | -0.7 | 5 | ? | 0.048
CCOCN(C(=O)Cn1c(CO)nc2ccccc21)c1c(C)cccc1CC | -0.31 | 35* | / | -0.17
Cc1cccc(N(CC(=O)NC2CCCCC2)C(=O)CCCC(=O)Nc2ccccn2)c1 | 1.8 | 33* | 60 | -0.34
Cc1csc(=N)n1CC(=O)N1CCc2ccccc21 | 0.96 | 26* | / | /
Cc1cc(OC2CCCCC2)nc(-c2ccccc2O)n1 | -0.63 | 3 | 62 | -0.11
CN(C)c1ccc(/C=N\NC(=O)c2cccc3cc[nH]c23)cc1 | / | / | / | 0.77
SMILES | sdo1 growth | Measles CPE | INS promoter inh | ROMK mod
CC(=O)c1cc(N2CCOCC2)ccc1[N+](=O)[O-] | / | / | / | -0.0079
N=c1n(CCN2CCOCC2)c2ccccc2n1CC(=O)c1ccc(Cl)c(Cl)c1 | -2.1 | 3 | / | -4.9*
CC(=O)c1nc(-c2ccccc2)sc1C | / | / | -18 | -0.68
COc1ccccc1NC(=O)Nc1c(C)n(C)n(-c2ccccc2)c1=O | 0.32 | 2 | 100* | 1.1
COc1ccccc1N1CCN(C2CCN(C(=O)c3ccc(F)cc3)CC2)CC1 | -0.01 | 1 | 0 | 0.78
COc1cc(OC)cc(C2=NCCN2)c1 | / | / | / | -0.13
COCCN1C=C(C(=O)OC)C(c2ccc(OC)c(OC)c2)C(C(=O)OC)=C1 | 0.17 | 5 | 71* | 0.44
CCCc1nn(CCc2ccccn2)c(N)c1CC | 1.1 | 11 | 69* | 0.017
CCOC(=O)c1sc(NC(=O)CSc2nc3c(c(=O)n2-c2ccc(F)cc2)SCC3)c(C(=O)OCC)c1C | -0.19 | 5 | -12 | 0.55
CCOC(=O)c1c(NC(=O)COC(=O)CCS(=O)(=O)c2ccc(C)cc2)sc(C)c1C | 0.33 | 2 | / | /
O=C(CSc1cccc[n+]1[O-])Nc1cc2c(cc1Cl)C(=O)c1ccccc1C2=O | -0.96 | 24* | -40 | 0.027
CC(C)(C)c1nc2ccccc2[nH]1 | -0.34 | 7 | 80* | 1.1
CC(C)CC(c1nnnn1C1CCCC1)N1CCN(c2ccccc2F)CC1 (configuration not stated) | -2.1 | 42* | 8 | /
Cc1[nH][nH]c(=O)c1C(c1c(C)[nH][nH]c1=O)c1cn(Cc2cccc3ccccc23)c2ccccc12 | -0.78 | 10 | / | -2.7*
Fc1c(F)c(C(F)(F)F)c(F)c(F)c1N/N=C\c1cccs1 | -2.6 | 10 | -46 | 1.4
COc1cc(/C=N/NC(=O)c2ccc(-n3cccc3)cc2)ccc1O | 0.59 | 6 | 71* | 1.3
Cc1ccc(-c2c(C(=O)NCc3ccc(F)cc3)oc(=O)c3ccccc23)cc1 | -0.87 | 10 | 27 | -1.2
C=CCSc1nc2ccccc2n1S(=O)(=O)c1ccc(C)cc1 | -0.39 | 5 | 95* | 0.89
CCC(C)NC(=O)Cn1nc([N+](=O)[O-])c(Cl)c1C (configuration not stated) | -0.06 | 19 | 20 | /
COc1ccc(CC(=O)Nc2cc(Cl)ccc2C(=O)O)cc1 | / | / | 50 | -0.14
O=C(N/N=C/c1c[nH]c2ccc(Br)cc12)c1ccncc1 | -0.29 | 29* | / | /
COc1ccccc1NC(=O)CN(Cc1ccco1)C(=O)c1ccc(Cl)nc1 | / | / | / | -0.39
CCOc1ccc(C(=O)NCCc2ccc3c(c2)OCCO3)cc1 | / | / | 27 | -0.81
COC(=O)C1=C(O)CSC1=Nc1ccc(C)cc1 | 0.67 | 26* | -21 | 0.18
Cc1cccc2sc(NNC(=O)c3ccc4c(c3)OCCO4)nc12 | -0.67 | 37* | 0 | 0.11
SMILES | sdo1 growth | Measles CPE | INS promoter inh | ROMK mod
COc1c2c(nc3occc13)C(CCC(C)(C)O)(OC)C(O)CC2 (configuration not stated) | 0.85 | 76* | 21 | 0.46
CC(C)CCn1c(=O)c2ccccc2n2c(CN3CCOCC3)nnc12 | / | / | 36 | -0.15
O=C(NCc1ccco1)c1cc2ccc(O)cc2oc1=O | -0.12 | 2 | 92* | /
CCCC(=O)n1nc(-c2cccnc2)nc1N | 0.75 | 30 | 94* | /
Cc1cccc2sc(NNC(=O)c3ccc(S(=O)(=O)N4CCc5ccccc5C4)cc3)nc12 | 1.2 | 1 | 71* | 0.85
CCN(CC)S(=O)(=O)c1ccc(-n2cnnn2)c(C)c1 | 2 | 48* | -16 | 0.52
Cc1cc(/C=N\NC(=O)COc2cccc3cccnc23)c(C)n1-c1ccccc1 | -0.49 | 1 | -17 | 0.032
COc1ccc(/C=C/c2nnc(NC(=O)CSc3ccc(Cl)cc3)s2)cc1 | -0.64 | 3 | / | /
CCC(=O)NNC(=O)CCC(=O)Nc1ccc(C)cc1C | / | / | / | -0.16
CC(=O)c1c(C)[nH]c(C(=O)N2CCc3ccccc32)c1C | -0.17 | 22 | 21 | 0.22
Cc1csc(NC(=O)CSc2nnc(C)s2)n1 | 1.3 | 14 | 15 | 0.021
COc1cc(OC)c2c(c1)C(=O)OC2 | 0.32 | 8 | -7 | /
FC(F)(F)c1nc(N2CCCC2)ncc1-c1nnnn1-c1ccccc1 | -0.52 | 62* | / | -0.55
